A short description of assay [1]: NCI Yeast Anticancer Drug Screen. Data for the rad50 strain (AID 155).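 Note: 0% = growth of vehicle-only cultures of the same strain.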 The conditions noted are these: S. cerevisiae rad50 strain growth inhibition; at 50.0 µM; hits give high values. The method, boiled down: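 Inhibition values express reduced yeast growth in compound-treated cultures relative to vehicle-treated controls.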
Assay [2] is described as follows: NCI Yeast Anticancer Drug Screen. Data for the mec2-1 strain (AID 157). Conditions: S. cerevisiae mec2-1 strain, at 50.0 µM, hits give high values. The procedure, abridged:
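Strain: mec2-1 (DNA repair/cell cycle alteration). Compound exposure, then growth measured; inhibition expressed relative to vehicle.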

The nature of assay [3]: NCI Yeast Anticancer Drug Screen. Data for the sgs1 mgt1 strain (AID 161).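 Note: 0% = growth of cultures given vehicle only.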 Conditions: S. cerevisiae sgs1 mgt1 strain, at 50.0 µM, hits give high values. The procedure, abridged:
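Inhibition of yeast growth, normalised to vehicle-treated controls, is reported for a strain bearing genetic alterations in DNA damage repair.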

The nature of assay [4]: NCI Yeast Anticancer Drug Screen. Data for the cln2 rad14 strain (AID 165).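 Note: 0% = growth equal to vehicle treated cultures.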 Conditions: S. cerevisiae cln2 rad14 strain, at 50.0 µM, hits give high values. The method, boiled down:
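Compounds are applied to the cln2 rad14 yeast strain, and growth is then compared with that of vehicle-treated cultures to give inhibition.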

Assay [5] in a line: NCI Yeast Anticancer Drug Screen. Data for the bub3 strain (AID 167). The conditions noted are these: S. cerevisiae bub3 mutant strain, at 50.0 µM, hits give high values. The procedure, abridged: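 Steps: expose the mutant yeast strain to compound; grow alongside vehicle-treated cultures; measure growth; express inhibition against the vehicle cultures.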
The nature of assay [6]: NCI Yeast Anticancer Drug Screen. Data for the mlh1 rad18 strain (AID 175). Conditions: S. cerevisiae mlh1 rad18 strain growth inhibition; at 50.0 µM; hits give high values. The procedure, abridged:
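Read-out is yeast growth inhibition, calculated against vehicle-only controls. The compound was applied to a strain engineered with DNA damage repair alterations.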

Compounds without any hit were thinned out: in the full panel of roughly 79,000, 15% have a hit. A number with no mark means an inactive call. Active and inactive are the calls of the source. Cut-off read from the data, not from the text of the source: active = growth inhibition above about 70%; inactive = the rest.

On to `C=C1SC(=Nc2c(C)cccc2C)N(c2nc(Cl)nc(Cl)n2)C12CCCCC2`, for which the growth inhibition in assay [1] was 21%; in assay [2] it was -8.75%; in assay [3], 11.2%; in assay [4], 19.1%; in assay [5], 10.9%; in assay [6], 14.1%.
As to `N#Cc1ccc(OC(=O)Nc2c(Cl)cc(Cl)cc2Cl)cc1`, the growth inhibition in assay [1] is -10.2%; in assay [2], -14.7%; in assay [3] it was 15.4%; in assay [4] it was 23.2%; in assay [5] it was 30.4%; in assay [6] it was 9.95%.
For `O=C(OCc1ccccc1)n1nnc2ccccc21`, the growth inhibition in assay [1] is 27.8%; in assay [2] it was -4.05%; in assay [3], 8.55%; in assay [4], -17.2%; in assay [5], 19.2%; in assay [6], 2.45%.
In the case of `CC(C)N1CC(=O)N2CSCC2C1=O` (configuration not stated), the growth inhibition is 14.1% in assay [1]; 8.3% in assay [2]; 9.8% in assay [3]; -6.85% in assay [4]; 13.1% in assay [5]; 3.25% in assay [6].
On to `C=CC(C)(C)n1cc(C2=C(O)C(=O)C(c3cn(C(C)(C)C=C)c4ccccc34)=C(O)C2=O)c2ccccc21`, for which the growth inhibition was -1.6% in assay [1]; -26.6% in assay [2]; -2.3% in assay [3]; 4.7% in assay [4]; -18.8% in assay [5]; -13.4% in assay [6].
Regarding `OCCOc1ccc(-c2cc(-c3ccccn3)nc(-c3ccccn3)c2)cc1`, the growth inhibition in assay [1] is 57.6%; in assay [2] it was 46.3%; in assay [3] it was 43%; in assay [4], 44.5%; in assay [5], 46.7%; in assay [6] it was 77.4% (active).
In the case of `CCCC1OC(c2ccco2)OCC1CC` (configuration not stated), the growth inhibition was 30.8% in assay [1]; -2.15% in assay [2]; 18.6% in assay [3]; -27.8% in assay [4]; -0.05% in assay [5]; 27.1% in assay [6].
As for `C=CCN1CCCC1=O`, the growth inhibition was 7.85% in assay [1]; 10.6% in assay [2]; 1.5% in assay [3]; -18.6% in assay [4]; -16.2% in assay [5]; 4.05% in assay [6].
Turning to `OCC1OC(n2ccc3c2ncn2ncnc32)C(O)C1O` (configuration not stated), the growth inhibition was -20.7% in assay [1]; 3.45% in assay [2]; -10.4% in assay [3]; -15.3% in assay [4]; -37.6% in assay [5]; -47.8% in assay [6].
`Nc1cc(N)ncn1`: the growth inhibition was -1.3% in assay [1]; -18.9% in assay [2]; 3.6% in assay [3]; 22.5% in assay [4]; -10.1% in assay [5]; 26.7% in assay [6].
Turning to `Cc1ccc(S(N)(=O)=O)cc1Cl`, the growth inhibition was 10.1% in assay [1]; -20.1% in assay [2]; 13.2% in assay [3]; 5.8% in assay [4]; -1.5% in assay [5]; 16.6% in assay [6].
On to `Cc1cc(Cl)cc(Cc2cc(Cl)cc(C)c2O)c1O`, for which the growth inhibition in assay [1] was 50.1%; in assay [2] it was 24.1%; in assay [3] it was 55%; in assay [4], 29%; in assay [5], 22.1%; in assay [6], 20.6%.
On to `Nc1ccc(F)cc1F`, for which the growth inhibition in assay [1] is 6%; in assay [2], -2.25%; in assay [3], -3.7%; in assay [4], -27.1%; in assay [5], 18.1%; in assay [6] it was 7.35%.
`CCCCCC/C=C\CCCCCCCCCc1cc(O)cc(OC)c1O`: the growth inhibition in assay [1] is -8.55%; in assay [2], 4.45%; in assay [3] it was -5.65%; in assay [4], -9.8%; in assay [5], -33.2%; in assay [6], 13.2%.
`COc1ccc(/C=C\C(=O)/C=C/c2ccc(OC)cc2)cc1`: the growth inhibition was -11.9% in assay [1]; 7.05% in assay [2]; 1.5% in assay [3]; -14.4% in assay [4]; -3.35% in assay [5]; 0% in assay [6].
As for `CCN(Cc1ccc(Cl)c(Cl)c1)c1ccc2nc(N)nc(N)c2c1C`, the growth inhibition in assay [1] is 40%; in assay [2], 84.6% (active); in assay [3], 50.9%; in assay [4], 40.3%; in assay [5], 6.15%; in assay [6], 29.9%.
On to `Cc1ccc2nc(-c3ccc(N=Cc4ccccc4O)cc3)sc2c1`, for which the growth inhibition in assay [1] was 17.7%; in assay [2], 12.9%; in assay [3] it was 6.5%; in assay [4], -6%; in assay [5], 27.9%; in assay [6] it was 12.3%.
As for `O=S(=O)(O)c1cccc2cccnc12`, the growth inhibition was 4.3% in assay [1]; 1.95% in assay [2]; 7% in assay [3]; -14.6% in assay [4]; 10.4% in assay [5]; -0.5% in assay [6].
Take `CS(=O)CC(=N\O)/C(CS(C)=O)=N\O` (configuration not stated): the growth inhibition in assay [1] was 9.7%; in assay [2] it was -4.45%; in assay [3] it was 4.5%; in assay [4], -8.85%; in assay [5], -2.8%; in assay [6] it was 9.2%.
In the case of `O=C1NC(=O)/C(=C\c2ccncc2)N1`, the growth inhibition in assay [1] is 28.9%; in assay [2], -7.8%; in assay [3], -0.3%; in assay [4], 9.3%; in assay [5], -19.8%; in assay [6] it was -56.5%.
In the case of `CCCCCCCCCCCCCCCCOc1ccccc1NC(=O)CC(C)=O`, the growth inhibition in assay [1] was -8.7%; in assay [2] it was -18.9%; in assay [3] it was -9.1%; in assay [4] it was -5.85%; in assay [5], -5.3%; in assay [6], -3.95%.
For the molecule `COc1ccc2c(Cl)cc(NC(=O)Nc3c(C)cccc3C)nc2c1`, the growth inhibition in assay [1] is 5.8%; in assay [2], 1.15%; in assay [3], 13.9%; in assay [4] it was 6.65%; in assay [5], 21.1%; in assay [6] it was 7.2%.

These data come from PubChem BioAssay (NCI).
